Results on 49 compounds are retold here after PubChem BioAssay AID720542 (National Center for Advancing Translational Sciences (NCATS), 2013).

Screen size: about 360,000 compounds; about 740 (0.21%) were called active. Not shown: some 2% with an inconclusive outcome. Many of the other results were omitted from the sample, so actives are more common in it than they were. Values without a mark were called inactive. The call rests on the fitted dose curve; in most records, active means well fitted inhibition curve with a large enough effect; inconclusive means small, poorly fitted or top-dose-only effect; inactive means no such curve, though single readings can be large or run the other way.
Potency means the concentration at half of the fitted maximal effect.

The test system of this experiment is Plasmodium falciparum AMA1 (3D7) - RON2 peptide interaction. Put plainly: qHTS for Inhibitors of AMA1-RON; Towards Development of Antimalarial Drug Lead: Primary Screen. Further: nearly all actives have a fitted effect of over 45% in size.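 On activity change, negative = inhibition: 0% = vehicle wells and -100% = peptide control.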 Particulars: AlphaScreen AMA1-biotinylated RON2 peptide binding; series mostly up to 58.2 µM; activity change, negative = inhibition: at the top concentration. The source says: Plasmodium, the causative agent of malaria, is one of the world's deadliest parasitic diseases. Currently there is no vaccine available and there is widespread resistance to common anti-malarial drugs. This warrants novel, alternative approaches for developing improved therapy. During infection, one such essential interaction is between two parasite proteins, the apical membrane antigen1 (AMA1) that is translocated onto the merozoite surface and the rhoptry neck protein 2 (RON2), which is transferred to the red blood cells (RBC) membrane during invasion (Besteiro et.al., 2009). Recently, the Miller lab has shown that the interaction between AMA1 and RON2 is essential for junction formation of the parasite with the host cell (Srinivasan et.al., 2011). The binding of the RON2 peptide to the hydrophobic pocket in AMA triggers the formation of the moving junction which provides a firm anchor for the parasite to pull itself into the RBC using its actin-myosin motor; an irreversible step that commits the parasite for invasion. Only one AMA1 and RON2 genes exists in Plasmodium and there are no alternate pathways. Moreover, the region corresponding to RON2 peptide is conserved in all P. falciparum isolates for which sequences are available. The key residues in the AMA1 hydrophobic pocket that binds RON2 are also conserved and indicate a functional constraint governing this essential step in invasion since a short RON2 peptide (RON2L) corresponding to the binding region on AMA1 is sufficient to compete with the native RON2 protein and inhibits invasion (Tonkin et.al, 2011). Therefore, developing small molecule inhibitors of this interaction offers a promising target opening a new arena for anti-malarial therapeutics drug design.
In collaboration with the Miller lab, a quantitative High Throughput Screen using the AlphScreen technology was developed using a recombinant his-tagged AMA1 and a biotinylated RON2 peptide. This fluorescent screen was assayed against the NIH Molecular Libraries Small Molecule Repository (MLSMR). Inhibition of this protein-protein interaction is the desired outcome of this assay. However, due the limitations of this AlphaScreen assay, a large number of artifacts were observed. An AlphaScreen counterscreen was run to identify the true inhibitors, triage compound activity, and weed out false positives.
NIH Chemical Genomics Center [NCGC]
NIH Molecular Libraries Probe Centers Network [MLPCN]
Assay Submitter (PI): Louis Miller, National Institute of Allergy and Infectious Disease (NIAID)
Two microliters of his-tagged AMA1 3D7 allele protein (final concentration 25 nM) was dispensed into a 1,536-well assay plate. Small molecules and positive control peptides were pin-transferred (23 nL or 46 nL) via Kalypsys pin-tool equipped with a 1,536-pin array, resulting in final compound and peptide concentration ranges of 91.5 nM - 57.2 µM, and 15.6 nM - 2.00 µM, respectively. Unlabeled RON2 peptide or R1 peptide ([…]) that specifically binds the 3D7 AMA1 was used as a positive control that inhibited the binding of RON2L to AMA1. After 15 minutes incubation, 1 uL of biotinylated RON2 peptide (final concentration 25 nM) or buffer were dispensed and the assay plate was incubated for an additional 30 minutes at room temperature and protected from light. This was followed by an addition of 1 uL mixture of donor and acceptor beads (10 ug/mL final concentrations for each). The plates were incubated for 30 min at room temperature and read using the EnVision(R) plate reader (PerkinElmer). Maximum inhibition response was normalized to the positive control signal while no inhibition response was normalized to the DMSO treated wells.
Background: In qHTS, concentration-response curves come from the screen itself.
Take `COCCN(C(=O)c1ccco1)c1nnc(-c2ccc(OC)cc2)s1`: the “activity change, negative = inhibition” value was 3.14%. As for `CC(C)(C)OC(=O)N1CCC(C(=O)Nc2cccc(C(=O)NCCc3ccccc3)c2)CC1`, the “activity change, negative = inhibition” value was 8.21%. Turning to `CCNC(=O)N1CCNC(=O)C1CC(=O)Nc1ccc(C(=O)OCC)cc1` (centres undefined), the “activity change, negative = inhibition” value is 12.7%.

For the compound `COc1ccc(C2(CNC(=O)C(c3ccccc3)c3ccccc3)CCOCC2)cc1OC`, the “activity change, negative = inhibition” value is 1.8%. As to `Cc1ccc(/C=C2\CCn3c2nc2cc(C(=O)O)ccc2c3=O)c(C)c1`, the “activity change, negative = inhibition” value was 5.89%. The same measure, in the same setting: to `C[C@H](CO)N1C[C@H](C)[C@@H](CN(C)C(=O)NC2CCCCC2)Oc2ccc(NC(=O)c3ccncc3)cc2C1=O` belongs -2.89%.

Turning to `Cc1ccc(NC(=O)COC(=O)CCc2nc3ccccc3n2-c2ccccc2)c(C)c1`, the “activity change, negative = inhibition” value is -3.7%. Consider `CCOc1ccc(NC(=O)CN(C)C(=O)c2cccc(S(=O)(=O)N3CCCC3)c2)cc1OCC`, for which the “activity change, negative = inhibition” value was 5.03%. `CCc1ccc(C2C(C#N)=C(N)N(N3CCOCC3)C3=C2C(=O)CC(C)(C)C3)s1` (centres undefined): the “activity change, negative = inhibition” value was -9.12%. Take `Cc1ccc([N+](=O)[O-])c(OCCCNCC(C)O)c1` (centres undefined): the “activity change, negative = inhibition” value was 2.5%.

`O=C1CC(=O)Nc2cc(S(=O)(=O)N3CCN(c4cccc(C(F)(F)F)c4)CC3)ccc2N1`: the “activity change, negative = inhibition” value was -7.36%. Turning to `CSCc1cc(N2CCOCC2)nc(SCc2ccc(Cl)cc2Cl)n1`, the “activity change, negative = inhibition” value was -1.83%. `CSc1ccc(/C=N/N2CCN(Cc3ccccc3Cl)CC2)cc1`: the Potency is 14.1 µM (active). With `COCCOC(=O)C1=C(C)NC(=O)NC1c1cc2c(cc1Br)OCO2` (centres undefined), the “activity change, negative = inhibition” value was -11.6%.

`CC(NC(=O)c1ccc(N2CCNCC2)c([N+](=O)[O-])c1)C12CC3CC(CC(C3)C1)C2` (centres undefined): the “activity change, negative = inhibition” value was -12.1%.

For `CCn1c(SCC(=O)Nc2cc(C)c(Cl)cc2OC)nnc1-c1ccco1`, the Potency was 33.6 µM (active). As to `COc1ccc(C)cc1S(=O)(=O)Nc1cccc(Cl)c1Cl`, the “activity change, negative = inhibition” value is 3.36%. Take `Cc1csc(=O)n1CCC(=O)OCC(=O)Nc1ccc(N2CCOCC2)cc1`: the “activity change, negative = inhibition” value is 14.1%. As to `CC1(C(=O)NCc2ccco2)Cc2c(-c3ccc4c(c3)OCO4)ccnc2O1` (centres undefined), the “activity change, negative = inhibition” value was -5.41%.

`CN(c1ccccc1)S(=O)(=O)c1ccc2[nH]c(=O)[nH]c2c1`: the “activity change, negative = inhibition” value was 0.947%. `CCOc1ccc(OCC)c(NC(=O)C2CCN(S(=O)(=O)c3c(C)noc3C)CC2)c1`: the “activity change, negative = inhibition” value is -11.4%. As for `NC(=O)CC(NC(=O)Cc1ccc(Br)cc1)c1ccc(NC2CC3CCC2C3)c([N+](=O)[O-])c1` (centres undefined), the “activity change, negative = inhibition” value was -18%.

For the compound `COc1cccc(N(CC(=O)NC2CCCC2)C(=O)Cn2nnc(-c3ccc(C)cc3)n2)c1`, the “activity change, negative = inhibition” value is -14.7%. Consider `CCOc1ccccc1-n1c(SCC(=O)NCc2ccco2)nnc1-c1ccncc1`, for which the “activity change, negative = inhibition” value is -7.89%. Take `CC1(C)Cc2c(sc(NC(=O)C(=O)NCC3CCCO3)c2C(=O)O)CO1` (centres undefined): the “activity change, negative = inhibition” value was 139%.

With `CSc1c(SCc2ccccc2)cnn(Cc2ccccc2)c1=O`, the “activity change, negative = inhibition” value was -9.7%.

For the compound `CC(Sc1nnnn1C1CCCCC1)C(=O)O` (centres undefined), the “activity change, negative = inhibition” value was 25.4%. For `C=C1c2c(Cl)ccc(O)c2C(O)=C2C(=O)[C@]3(O)C(O)=C(C(N)=O)C(=O)[C@@H](N(C)C)[C@@H]3[C@@H](O)C12` (some centres undefined), the Potency is 1.41 µM (active). Consider `CCOCCCN(C)C1CCN(C(=O)c2oc3ccccc3c2NC(=O)COc2cccc(C)c2)CC1`, for which the “activity change, negative = inhibition” value is -11.2%. On to `COc1ccc(C2CC(c3ccc(C)cc3)Nc3nc(N)nn32)cc1` (centres undefined), for which the Potency was 3.16 µM (active). On to `Cc1ccc(NC(=O)CN2CCCCC2)c2c1CC(C)(C)O2`, for which the “activity change, negative = inhibition” value is -1.13%. On the same count and under the same terms, to `CC12COC3(C(=O)Nc4ccc(Cl)cn4)CC1CCC32C` (centres undefined) belongs 11.8%.

Regarding `COc1ccc(CNC(=O)COC(=O)C2=Cc3ccccc3OC2)cc1`, the “activity change, negative = inhibition” value is 51.9%. As for `CC(=O)Nc1nc(C)c(Cc2ccccc2)c(=O)[nH]1`, the “activity change, negative = inhibition” value was 3.67%. Regarding `Nc1ccc2c(c1)C(=Cc1cccnc1)c1ccccc1-2`, the Potency was 20 µM (active). With `O=C1CCC/C=C\C[C@@H](CC(=O)N(CCO)Cc2ccccc2)C(=O)NCCO1`, the “activity change, negative = inhibition” value was 13.1%. For the compound `Cn1ccc(=Nc2ccc(NC(=O)c3ccc(N=c4ccn(C)c5ccc([N+](=O)[O-])cc45)cc3)cc2)cc1`, the “activity change, negative = inhibition” value was -10.7%. `CC(=O)c1ccc(NC(=O)C(C)NCc2ccc(Cl)cc2)cc1` (centres undefined): the “activity change, negative = inhibition” value was 0.354%.

Regarding `CN(/C(=N/S(=O)(=O)c1cccs1)c1ccccc1)c1ccc(O)cc1`, the “activity change, negative = inhibition” value was 1.51%.

`CC(C)CC(=O)N1CCN(Cc2ccccc2Br)CC1`: the Potency was 20 µM (active). Take `O=C(O)CSC(NC(=O)c1cccnc1)(C(F)(F)F)C(F)(F)F`: the “activity change, negative = inhibition” value is -2.41%. Take `CN(C)c1ccc(Nc2c3c4c(cccc4n(C)c2=O)C(=O)c2ccccc2-3)cc1`: the Potency was 4.47 µM (active). Regarding `Cc1cc(NC(=O)CSc2nnnn2-c2ccc(F)cc2)no1`, the “activity change, negative = inhibition” value is 12.3%. For the compound `OCC#CC[N+]1(CC#Cc2ccccc2)CCCC1`, the “activity change, negative = inhibition” value is 3.31%. Still for that read-out and setting: next, `COc1cccc(-n2c(=O)c3c(C)c(C(=O)N(C)C)sc3n(CC(=O)NCCc3ccc(OC)c(OC)c3)c2=O)c1`: 4.48%; `CCN(CC)C(=O)CSc1nnc(-c2cnccn2)n1-c1ccc(C)cc1`: -8.2%. Take `COC(=O)c1ccc(OCC(O)CN(CCO)CC(O)Cn2ccc3ccccc32)cc1` (centres undefined): the “activity change, negative = inhibition” value was 9.1%. Regarding `C=CCc1cccc2cc(C(=O)Nc3ccc(NC(C)=O)cc3)c(=O)oc12`, the “activity change, negative = inhibition” value is -3.69%.

Take `Cc1ccc(-n2ncc(C(=O)NC3CC3)c2C2CCN(C(=O)OC(C)(C)C)CC2)c(C)c1`: the “activity change, negative = inhibition” value is 21.7%.
